KCNQ2 enhance: enhances the rat KCNQ2 potassium channel | CHO-K1 KCNQ2, FluxOR thallium flux fluorescence; hits give high values | B-score at 10 µM | O88943 | 310,000 tested, 0.54% active;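 active = fluorescence ratio B-score at least 3 SD of library B-scores, with initial fluorescence B-score within 3 of them, cut at about 5.3 in these data; same plate scores as AID 2156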;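 also: B-score of peak minus minimum over baseline fluorescence ratio after K+ and Tl+ stimulus; positive B-score means potentiation of KCNQ2 with more thallium influx and brighter signal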
KCNQ2 block: inhibitors of rat KCNQ2 potassium channel; O88943; CHO-K1 KCNQ2, FluxOR thallium flux, 20 min; hits give low values; B-score at 10 µM; 310,000 tested, 1.1% active; AID 2156;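 active = fluorescence ratio B-score at most minus 3 library SDs, with starting brightness B-score within 2 library SDs, cut at about -5.5 in these data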
KCNQ2 inh conf: rat KCNQ2 channel inhibition, confirmatory screen; KCNQ2-expressing cells, thallium flux; hits give low values; AID 493025; shares compounds with KCNQ2 block; 1,000 tested, 57% active; activity change, negative = inhibition, % at 10 µM;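 also: 0% = vehicle wells and values are ratio percent relative to vehicle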
KCNQ1 spec: KCNQ2 inhibitor that also affects human KCNQ1 channel | shares compounds with KCNQ2 block | KCNQ1-expressing cells, FluxOR thallium flux fluorescence; hits give low values | activity change, negative = inhibition, % at 10 µM | AID 493026 | 1,000 tested, 15% active;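 active = activity change at least 3 SD of negative controls below their mean in both duplicate wells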;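 also: CHO cells stably transfected with KCNQ1 and depolarized by potassium stimulus; peak minus minimum fluorescence over baseline after thallium addition; 0% = vehicle negative control and -100% = blank without thallium stimulus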
CHO parental ctr: KCNQ2 inhibitor counter-screen hit in parental CHO cells; shares compounds with KCNQ2 block; thallium flux counter-screen; hits give low values; activity change, % at 10 µM; 1,000 tested, 14% active; AID 493029;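 also: 0% = vehicle negative controls with stimulus buffer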
An asterisk follows results filed as active. This is a sample that favours compounds with a hit; in the whole collection about 1.6% have one here. Unless noted, no rule for the calls is given here.

Results for Cc1ccc(Cn2c(CN3CC(C)OC(C)C3)nc3c2c(=O)[nH]c(=O)n3C)cc1 (centres undefined) ?
KCNQ2 block: inactive

How did Cc1ccccc1OCCSc1nnc(-c2cccnc2)n1N do in these assays?
KCNQ2 enhance: 0.31; KCNQ2 block: inactive

What do the screens show for `COc1ccc2c(C)cc(SCc3c(C)noc3C)nc2c1`?
KCNQ2 enhance: -10.4; KCNQ2 block: -10.4*; KCNQ2 inh conf: inactive; KCNQ1 spec: inactive; CHO parental ctr: inactive

Results for C=CCOc1cccc(/C=C/c2nc3ccccc3c(=O)[nH]2)c1 ?
KCNQ2 block: inactive

Results for Cc1oc(CC(C)C)cc1C(=O)Nc1cccc2ccccc12 ?
KCNQ2 enhance: -7.74; KCNQ2 block: -7.74*; KCNQ2 inh conf: inactive; KCNQ1 spec: inactive; CHO parental ctr: inactive

What do the screens show for `O=C(N/N=C/c1cccnc1)c1cccc(S(=O)(=O)Nc2cccc(Cl)c2)c1`?
KCNQ2 enhance: 0.27; KCNQ2 block: inactive

Results for CCc1ccc(OCC(=O)NNC(=O)c2cc(S(=O)(=O)N(C)C)ccc2N2CCCC2)cc1 ?
KCNQ2 enhance: 0.12; KCNQ2 block: inactive

What do the screens show for `CC(C)c1ccc(NC2CCCN(C(=O)c3cc(C(C)C)nc(N)n3)C2)cc1` (centres undefined)?
KCNQ2 block: inactive

Results for CCOC(=O)C(CCCCOc1cccc(CC)c1)C(=O)OCC ?
KCNQ2 enhance: -5.57; KCNQ2 block: -5.57*

Results for CCOc1ccc(C(=O)NCC(=O)OCC(=O)Nc2ccccc2OC)cc1 ?
KCNQ2 enhance: 0.07; KCNQ2 block: inactive

Results for CCOc1ccc(C(=O)Nc2cccc(-c3nc4cccnc4o3)c2)cc1Cl ?
KCNQ2 enhance: -10.3; KCNQ2 block: -10.3*; KCNQ2 inh conf: inactive; KCNQ1 spec: inactive; CHO parental ctr: inactive

What do the screens show for `Cc1sc2nc(-c3ccccn3)[nH]c(=O)c2c1-c1ccccc1`?
KCNQ2 enhance: 12.8*; KCNQ2 block: inactive

How did COc1ccccc1NC(=O)C1=C(C)NC(SCC(=O)c2ccccc2)=C(C#N)C1c1ccco1 (centres undefined) do in these assays?
KCNQ2 enhance: -12.2; KCNQ2 block: -12.2*; KCNQ2 inh conf: inactive; KCNQ1 spec: inactive; CHO parental ctr: inactive

Results for COc1c(/C=N/Nc2nc(N3CCCCC3)nc(N3CCCCC3)n2)cccc1[N+](=O)[O-] ?
KCNQ2 block: inactive

Results for O=c1c2ccccc2[nH]c(=S)n1CCN1CCCCC1 ?
KCNQ2 enhance: 0.03; KCNQ2 block: inactive

What do the screens show for `CCc1ccc(NC(=O)c2ccc(F)c(S(=O)(=O)N(CC)c3ccccc3)c2)cc1`?
KCNQ2 block: inactive

What do the screens show for `Cc1ccc(C)c(N=C2CCCN2Cc2ccccc2)c1C#N`?
KCNQ2 enhance: -7.29; KCNQ2 block: -7.29*; KCNQ2 inh conf: inactive; KCNQ1 spec: inactive; CHO parental ctr: inactive

How did O=C(CO/N=C/c1ccccc1Cl)N1CCCc2ccccc21 do in these assays?
KCNQ2 enhance: -6.1; KCNQ2 block: -6.1*

What do the screens show for `CCCc1cc(C(=O)N(C2CCCCC2)C2CCCCC2)no1`?
KCNQ2 enhance: -7.42; KCNQ2 block: -7.42*; KCNQ2 inh conf: inactive; KCNQ1 spec: inactive; CHO parental ctr: inactive

How did COc1ccc(N2C(=NC(=O)CCCc3ccccc3)SC3CS(=O)(=O)CC32)cc1 (centres undefined) do in these assays?
KCNQ2 enhance: 0.86; KCNQ2 block: inactive

Results for O=C(CCCCl)NC(=S)Nc1cc(C(F)(F)F)ccc1N1CCOCC1 ?
KCNQ2 enhance: 0.03; KCNQ2 block: inactive

How did Cc1ccc2c(C)c(C(=O)N(C)Cc3nccn3C)oc2c1C do in these assays?
KCNQ2 enhance: -7.6; KCNQ2 block: -7.6*; KCNQ2 inh conf: inactive; KCNQ1 spec: inactive; CHO parental ctr: inactive

What do the screens show for `Cc1ccccc1CNC(=O)C1CCC(=O)N(CC2CCCCC2)C1` (centres undefined)?
KCNQ2 block: inactive

Results for CN1CCN(C(=O)CN(c2cccc(Br)c2)S(=O)(=O)c2ccccc2)CC1 ?
KCNQ2 block: inactive

What do the screens show for `O=S(=O)(Nc1ccc(S(=O)(=O)Nc2ncccn2)cc1)c1ccc(Cl)cc1`?
KCNQ2 enhance: 0.49; KCNQ2 block: inactive

What do the screens show for `COC(=O)c1ccc(CNC(=O)CNc2cc(C(F)(F)F)ccc2N2CCOCC2)cc1`?
KCNQ2 enhance: 0.01; KCNQ2 block: inactive

High-throughput results as filed in PubChem.
